Experimental data from the supplement of paper PMC11417369.
In all, about 25,000 sequences were measured (“ln(normalized median fluorescence intensity)”: median about 9.3, highest 2% from about 10 on). The full list was thinned out, with the highest values kept by preference.

system: PF3D7_0420300 AP2 domain 1 (GST-tagged); assay: gcPBM binding intensity (ln(normalized median fluorescence intensity)); higher = stronger DNA binding
Summary of the method: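 Binding intensity values are the highest Masliner-normalised natural-log median intensity among replicate spots of either probe orientation. The binding step lasted 1 h in 1× PBS with 1% milk, 0.2 mg/ml BSA, 0.5% salmon testes DNA and 0.03% Triton X-100, using GST-tagged P. falciparum DNA-binding domains expressed in E. coli on an Agilent 4 × 180k array of primer-extended double-stranded 36-bp intergenic genomic probes plus negative controls. Alexa488 anti-GST antibody and a 488 nm scan detected bound protein.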

Sequence	gcPBM binding intensity (ln)
AATATTATAATATAAACACACAAAATTCAATTATAT [CACACA_site3789]	9.69
TACACCCACCCACATACACACACATACACATATATA [CACACA_site8503]	10.2
CACGCATACAGACACACACACACACCGATATATATA [CACACA_site8113]	10.3
ATGATCATAAAACACACACACAAAAAAAAAAAAAAA [CACACA_site1805]	9.51
CATAAAAATTGAAGCACACACACAAAAGAAATACAA [CACACA_site1112]	10.2
ATTGCATATAATGGCACACATAAATCCATAATATAT [CACACA_site297]	9.29
CAGATAGACTTATATGCATGCATTCACATACCAACA [TGCATGCA_site163]	9.27
AAAAAAAAAAAACACACACACACACCCACAAAATAT [CACACA_site1447]	10.2
ACATATAAAATGTATACACACAAATATTACAGAGAT [CACACA_site4920]	9.8
AAAAAAAAAAAGTACACACATACATATAAATATATA [CACACA_site1809]	9.46
ATTCATCTATTTTGTAGTACTAAATATATATCTACT [XGTACX_site8790]	9.46
AAACAAATAGACACTTGTACGTAAGTAAATAATTAA [XGTACX_site6157]	9.43
TGTAATAAATAGTACACACACACATATATATATATT [CACACA_site1388]	9.94
CATAATATGACATACACACACAAAAAAAAAAAAATA [CACACA_site1285]	9.91
ATATATATATATTATGTGCGCATATACCATTTTAAT [GTGCAC_site9575]	9.32
TATAGATACAGATACACACACACACCGACATATATA [CACACA_site5832]	10.2
AAAAAAAAAAGACACACACACACACTAATACATACA [CACACA_site6473]	10.2
AAAAAAATACAAATATGTACACATATATATTTAAAA [XGTACX_site4729]	9
TGAACACAGACAAATACACACAAAAAAAATAAATAA [CACACA_site4298]	9.79
ATTTAATACAAATACACACACAAATAAATACAGATA [CACACA_site5956]	10.2
GAGAAATGGGGACACACACACATATTATAGATATAT [CACACA_site6829]	10.1
CAACAAAAGAAACACACACACACAAACACAAAAAAA [CACACA_site3389]	10
ATAATCCACAAGCACACACACACACCCATATATATA [CACACA_site1268]	10.2
TTAAACATATATTAAGCACACACAAACAAAAAAACA [CACACA_site8816]	9.9
TTATTACGAACTCTGCAACATATATAAATAAATAAA [CACACA_negctrl_site44]	8.86

Sequence	gcPBM binding intensity (ln)
ACAAATAAATAAAAAACACACACAAATAAATAAATA [CACACA_site8708]	10.1
AATTAAAATAATAATACACACATCATAGAAAAAGAC [CACACA_site292]	10.4
AATAAACATATATACACACACAAAAAAAAAAACATA [CACACA_site424]	10.2
AAACAAAAAATATATACACACTAAACATAAAAAAAA [CACACA_site4185]	9.83
TAGTATTTATATGATTAACACACATATGGGTATTAA [CACACA_site8363]	9.28
AATGTACACGCACCCACACACAAACAAATATAAATA [CACACA_site7319]	9.81
CATTTTAAAACAGACACACACCAAAAAAAAAAAAAA [CACACA_site6259]	9.4
AAAAAAAAAAGACACACACACACAAATACATACACA [CACACA_site6472]	10.1
AACTTGTATTTATACACACACACACTAGCTTTTTTT [CACACA_site5132]	10.2
TTTATTAATAGACACACACACACACGCAAAATAAAA [CACACA_site6255]	10.2
AAAACACCCAAACACACACACACATATATATATATA [CACACA_site9119]	10.1
ATATAAGAAAAGCACACACACACAAAAAAAAAAAAA [CACACA_site2827]	10.1
TTTATTAAACTTGACACACACACACCCACATATATA [CACACA_site760]	10.2
TTAATTTTTAGAAGAACACACACATATATATTATGA [CACACA_site7969]	9.59
AAGAGAAAAATATATACACACACATAAATATATACA [CACACA_site8573]	9.96
TTTTTTTTTTTTTTTGCACACACCATATTTATAGAA [CACACA_site3310]	9.46
ATTTGGCATAGACACACACACACACGCACGCACATA [CACACA_site6424]	10.4
TGTGGGAATAACCACACACACACACCCATATATATA [CACACA_site5876]	10.1
TTTATGGATGTGTATGCATGCCTAAATAAATATATG [TGCATGCA_site916]	9.1
GGTGGTGGTGGGTGGGTGCTTCTATTATTATATTAT [GTGCAC_site9391]	10.7
ATCATATGTATGCATACACACAAAAAGTTATTTATA [CACACA_site6325]	9.37
ATTCATTTTATTTTTTCACACACACCGATATATATA [CACACA_site9097]	10
TACATACATAAACACACACACACATATATATATATA [CACACA_site8953]	10.1
ATAATATATATATAAACACACAAAAAAAATTATATA [CACACA_site1534]	9.74
TACATATTTATATACACACACACACGGATATTTATA [CACACA_site7239]	10.3

Sequence	gcPBM binding intensity (ln)
AAAAAAATAAAGGATATACACACTAATTATATATAT [CACACA_site2812]	9.64
ACAACATATGTTATCACACACATATAAATATAAATA [CACACA_site7038]	9.54
CATTATGATTAAATATGTACATATTATTATATAAAT [XGTACX_site2477]	9.08
CATATAAAAATGTGCACACACACACCCATATATATT [CACACA_site1526]	10.2
CATACTGTTATAAAATGTACGCATATACACACACAT [XGTACX_site7256]	9.89
TATATATAGAAACACACACACACATATATATATATT [CACACA_site2539]	10.1
ACATCAAGCGGACACACACACACACCGACAGACACA [CACACA_site4361]	10.2
AAAAACAAAAAAGAAGCACACATATATATATATATA [CACACA_site8779]	9.6
AATGCTATCATTAATGCACACATTTAAAATTAATAT [CACACA_site3548]	9.22
CACAAATATATACATACACACATATATACACATATA [CACACA_site8024]	9.86
ATTAAATACATTAACACACACACAAATATATACATA [CACACA_site2881]	10.1
CACCCACCCACATACACACACATACACATATATATA [CACACA_site1722]	10.2
ATATGTATAAAAATCCGTACATAAGTGTGCGTATAT [XGTACX_site4376]	9.32
ATTATATATAATATAGTGCATGTAAAAAATAAAACA	9.48
TAAAGGCAAACAAACACACACACATATATACATATA [CACACA_site2123]	10.2
AAAAAAAAAAGACACACACACATATAAATATAAATA [CACACA_site6899]	10.2
TATTTTAATTTTTGTTGTACGCAAATGTGAGGGCAT [XGTACX_site4663]	9.17
AAAGAAAAAAAAAACACACACACACCCATTCAATAT [CACACA_site38]	10.2
AGAGATATAAGAAAAGCACACACACCCAAAAAAAAA [CACACA_site8917]	9.92
TTATTTTTTCAAGAATGTACTTACGAATTGTCGTAT [XGTACX_site1363]	8.78
TATAAATATAAATACACACACATATATATTATATAT [CACACA_site4496]	9.85
ATATTATAATTAAAACGTACGTATTTATGAATTCAT [XGTACX_site1047]	9.16
GTCACAAAATAAATTAAACACACAACATCATATATG [CACACA_site8182]	9.65
AAAAAAAAAAAACACACACACACACCCAAATATATA [CACACA_site150]	10.1
ACCATACATACATACACACACACACGCATATTTATA [CACACA_site7386]	10.4

Sequence	gcPBM binding intensity (ln)
TAAAAAAAAATATATAAACACACATATTTATATACA [CACACA_site8469]	9.36
AAAACATACCTATATACACACATATAAATATAAATA [CACACA_site6956]	9.71
TATATAAATAGACACACACACACCTTATAATTACTA [CACACA_site7828]	10
TAAAATATGGAAATCACACATTTATTAAAATATATA [CACACA_site4623]	9.13
AGAAATACAAAATAAATATAAGAAACAAAATATTTA [CACACA_negctrl_site780]	9.42
TATATAAATTAACCAGTGCATTATTTGGAAATTATT	9.31
TATTAAACGAAACACACACACACACCCATATATAAA [CACACA_site759]	10.2
TTGCATATTTCTAATTGTACATTATTTTATTTTATA [XGTACX_site8451]	9.45
ATTATTAAGTTTCACAAGAACATTGTTAACAATTTT [CACACA_negctrl_site1128]	9
TTTCTTAAAATGTTATGTACATATTTCGTTTCAAAG [XGTACX_site6102]	9.01
AAAAAGTGACTCCTTACACACTTTACATAATTTAGT [CACACA_site4606]	9.46
AACATAATAAAAATGGATATAATTCAAAGTTTGTAA [TGCATGCA_negctrl_site529]	9.25
TATTACTTGATATATACACACATATAACATAAATGC [CACACA_site7783]	9.45
ATATAATATATATATAAACACACAAAAAAAATTATA [CACACA_site8434]	9.63
TTTTTTTTTCAAGAGGTGCGTGTATTTTAACAAAAA	9.03
AACAAATACAGACACACACACACACCCAAAAAAAAA [CACACA_site515]	9.99
GGGAAAATAAATAAAGTGCAGATATTAAAAGTTGTA	9.41
ATAAATAAAAACACAAAACAAAACAAAACAAAACAA [CACACA_negctrl_site1257]	9.41
TGAGATAACAAAAGTTGTACTTTTTTTTTTTTTTTT [XGTACX_site3004]	8.89
TAAATAAATTTATACACACACACACCCATATATATA [CACACA_site849]	10.2
TATGTTAAAAAAAAAAAAAAGAAAAAAATAAAAGGA [CACACA_negctrl_site119]	9.44
CGCACAGACGGACACACACACACATATATATATATA [CACACA_site5249]	10.1
